Holding throughout (experiment): NCI-60 one-dose screen, 48 h (100 = growth as untreated, 0 = no growth, -100 = all killed)
What all share (conditions): 10 µM unless noted

Assay [1] concerns SK-MEL-2 melanoma.
The test system of assay [2] is EKVX NSCLC.
The subject of assay [3] is UO-31 renal.
The subject of assay [4] is TK-10 renal.
In assay [5] the test system is ACHN renal.
Assay [6] relates to CAKI-1 renal.
The test system of assay [7] is A498 renal.
Assay [8] deals with CCRF-CEM leukemia.
The test system of assay [9] is MOLT-4 leukemia.
Assay [10] has as its system SR leukemia.
Assay [11] has as its system RPMI-8226 leukemia.
Assay [12] concerns OVCAR-8 ovarian.
Assay [13] has as its system OVCAR-5 ovarian.
Assay [14] relates to OVCAR-4 ovarian.
For assay [15], the system named is SK-OV-3 ovarian.
The test system of assay [16] is IGROV1 ovarian.
The subject of assay [17] is OVCAR-3 ovarian.
Assay [18] deals with HS 578T breast.
For assay [19], the system named is NCI/ADR-RES ovarian.

The structures appear in SMILES notation. This is part of a sample that, as a whole, favours compounds with a hit. Of some 83,000 tested, about 20% had one in any assay.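 Cells were grown in 96-well plates and exposed to the test compound at a single concentration for 48 hours; results are reported as percent growth, with values below 10 considered active.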 Values without a mark were called inactive. Active and inactive are the calls of the source.

Consider `CC/C=C\C[C@H]1C/C=C2/C(=O)C=C[C@H]2C/C=C\CCCC(=O)O1`, for which the growth in assay [1] is 21.4%; in assay [2], 45%; in [3], 55.5%; in [4], 29.6%; in [5], -67.7% (active); in assay [6] it was 25.2%. Besides, the growth in [7] was 79.5%; in [8], -6.1% (active); in assay [9], 14.3%; in assay [10], 4.6% (active); in assay [11] it was -10% (active); in assay [12], 0.796% (active). For the same compound, the growth in assay [13] was 87.8%; in assay [14] it was 29.5%; in [15], 37.3%; in assay [16] it was 12.4%; in assay [17] it was 6.53% (active); in assay [18] it was 54.2%. The growth in assay [19] was 22.4%.
`NCCNc1nc(Nc2ccc(-c3nc4ccccc4[nH]3)cc2)c2cn[nH]c2n1`: the growth in [1] is 75%; in [2] it was 88.9%; in assay [3], 76.7%; in assay [4], 105%; in assay [5], 91.9%; in assay [6] it was 91.5%. Moreover, the growth is 115% in assay [7]; -3.49% (active) in [8]; 8.24% (active) in assay [9]; -3.8% (active) in assay [10]; -11.7% (active) in assay [11]; 43.9% in assay [12]. Also, the growth was 125% in assay [13]; 88.4% in [14]; 111% in assay [15]; 97.6% in [16]; 83.9% in assay [17]; 41.8% in [18]. In addition, the growth in [19] was 94.9%.
Consider `CC(=O)O[C@H]1C(=O)[C@@]2(C)[C@H]([C@H](OC(=O)c3ccccc3)[C@]3(O)C[C@H](OC(=O)[C@H](OC(=O)CCC(=O)OC4CCC(S/N=C(N)/N=C(\N)N(C)C)CC4)[C@@H](NC(=O)c4ccccc4)c4ccccc4)C(C)=C1C3(C)C)[C@]1(OC(C)=O)CO[C@@H]1C[C@@H]2O` (stereo partly specified), for which the growth in assay [1] was 12.8%; in [2] it was 37.3%; in [3], 47.3%; in assay [4] it was 48.9%; in assay [5], 39.7%; in [6], 25.5%. Further, the growth in [7] was 26.7%; in assay [8] it was 17.5%; in assay [9] it was 22.5%; in assay [10] it was 11.3%; in [11], 14%; in assay [12], 21.8%. In addition, the growth in assay [13] is 39.5%; in assay [14] it was 40.3%; in assay [15], 28.4%; in assay [16], 43.1%; in [17], 10.2%; in assay [18], -9.33% (active). Further, the growth in [19] is 44.5%.
For the compound `NC(=NC1C2CC3CC(C2)CC1C3)Nc1ccc(I)cc1` (stereo unspecified), the growth in assay [1] was 50.3%; in [2] it was 32.2%; in [3], 18.6%; in assay [4], 43.5%; in [5] it was 7.41% (active); in [6], 18%. Besides, the growth in [7] is -12.5% (active); in assay [8] it was 8.16% (active); in [9], 5.63% (active); in assay [10], -10.1% (active); in assay [11] it was 20.6%; in assay [12], 70.1%. In addition, the growth in assay [13] is 38.9%; in [14], 20.2%; in [15] it was 77.6%; in assay [16], 4.42% (active); in [17], 53.9%; in [18], 33%. Further, in assay [19], the growth is 49.5%.
With `COc1cc2c(cc1O)CC[C@@H]1[C@@H]2CC[C@]2(C)[C@@H](NCCN(C)C)CC[C@@H]12`, the growth is -95.7% (active) in assay [1]; -82.8% (active) in assay [2]; -84.1% (active) in assay [3]; -95.8% (active) in assay [4]; -92.8% (active) in assay [5]; -95.9% (active) in [6]. The growth is -71.8% (active) in [8]; -71.8% (active) in [9]; -67.2% (active) in [10]; -59.9% (active) in assay [11]; -79% (active) in assay [12]; -84% (active) in [13]. Also, the growth in assay [14] was -63.3% (active); in assay [15], -90% (active); in assay [16], -74.8% (active); in assay [17], -88.3% (active); in assay [18], -56.9% (active); in assay [19], -85.9% (active).
Regarding `COc1ccccc1Nc1nc(-c2cc3cccc(C(F)(F)F)c3oc2=O)cs1`, the growth in assay [1] is 26.8%; in [2], 36.1%; in assay [3], 52%; in [4] it was 67.9%; in assay [5] it was 24.6%; in [6] it was 9.18% (active). In addition, the growth in assay [7] was -9.67% (active); in assay [8] it was 7.96% (active); in [9], 14.9%; in assay [10], 10.2%; in assay [11], 16.8%; in [12], 9.28% (active). In addition, the growth in assay [13] is 67%; in [14] it was 37.1%; in [15], 31.3%; in [16], 22.9%; in assay [17], -21.7% (active); in assay [18], 31.4%. The growth in assay [19] is 15%.
For the compound `COc1cc2c(cc1O)CC[C@@H]1[C@@H]2CC[C@]2(C)[C@@H](OCCCN(C)C)CC[C@@H]12`, the growth is -85.9% (active) in [1]; 0.0282% (active) in assay [2]; -79.6% (active) in [3]; -6.67% (active) in assay [4]; -62.8% (active) in [5]; 10.9% in assay [6]. The growth in assay [7] was -53.6% (active); in assay [8], -7.19% (active); in [9], -21.1% (active); in assay [10] it was -36.2% (active); in assay [11], -32.9% (active); in [12], -34.2% (active). The growth was 2.83% (active) in assay [13]; -15% (active) in assay [14]; -59.1% (active) in [15]; -35.2% (active) in assay [16]; -55.5% (active) in [17]; -38.2% (active) in [18]. Also, the growth in [19] is -23.4% (active).
Turning to `CCOc1ccc(-n2nc(C(=O)Nc3ccccc3)nc2-c2cc(OC)c(OC)c(OC)c2)cc1`, the growth in [1] is 37.7%; in assay [2], 53.2%; in [3], 37.7%; in [4], 72.4%; in [5], 62.8%; in assay [6] it was 51.6%. Also, the growth in assay [7] is 10.3%; in [8], 50.8%; in [9] it was 42.9%; in assay [10] it was 17%; in assay [11], 47.4%; in assay [12] it was 61.6%. Further, the growth in assay [13] was 84.1%; in [14] it was 59.5%; in [15] it was 51%; in assay [16] it was 55.1%; in [17] it was 43.2%; in assay [18], 39.6%. Besides, the growth in [19] is 45.7%.

For the origin of these results see PubChem BioAssay (NCI).
